For one experiment, the target named is Aromatase (Homo sapiens) (UniProt P11511). The experiment can be described thus: qHTS assay to identify aromatase inhibitors (AID 743083; active means well fitted curve in the direction sought with a large enough effect in the repeat runs; an effect the other way counts as inactive or inconclusive; further: nearly all actives have a fitted effect of over 55% in size; further: potency means the concentration at half of the fitted maximal effect). (In qHTS, concentration-response curves come from the screen itself.)
Chain of Aromatase (Homo sapiens) (P11511 whole entry, looked up): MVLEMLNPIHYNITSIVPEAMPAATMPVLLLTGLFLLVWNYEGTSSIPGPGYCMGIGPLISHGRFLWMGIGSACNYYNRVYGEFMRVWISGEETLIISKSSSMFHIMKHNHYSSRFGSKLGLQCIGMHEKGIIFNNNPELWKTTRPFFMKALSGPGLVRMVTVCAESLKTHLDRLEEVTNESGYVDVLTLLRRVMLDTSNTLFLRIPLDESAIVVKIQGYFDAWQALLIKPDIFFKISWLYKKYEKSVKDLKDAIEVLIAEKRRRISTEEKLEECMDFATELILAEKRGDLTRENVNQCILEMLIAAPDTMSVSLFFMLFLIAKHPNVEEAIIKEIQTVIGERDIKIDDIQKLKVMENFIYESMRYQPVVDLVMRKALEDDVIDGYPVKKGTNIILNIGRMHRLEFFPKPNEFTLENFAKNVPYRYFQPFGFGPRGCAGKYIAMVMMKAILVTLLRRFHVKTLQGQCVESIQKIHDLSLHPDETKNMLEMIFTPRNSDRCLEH
Experiment [1] deals with Aryl hydrocarbon receptor (Homo sapiens) (UniProt P35869). The experiment in a line: qHTS assay to identify small molecule that activate the aryl hydrocarbon receptor (AhR) signaling pathway (AID 743085; active means well fitted curve in the direction sought with a large enough effect in the repeat runs; an effect the other way counts as inactive or inconclusive; further: nearly all actives have a fitted effect of over 15% in size; further: potency means the concentration at half of the fitted maximal effect;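 on activation: HG2L7.5c1 human HepG2 liver cells with stably integrated DRE-driven firefly reporter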). The method, boiled down: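 Stably transfected human liver carcinoma cells (HG2L7.5c1; 20 DRE-firefly luciferase) were incubated 5 h, dosed, and kept 24 h at 37C. Agonism was scored from increased luciferase luminescence.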
Chain of Aryl hydrocarbon receptor (Homo sapiens) (P35869 whole entry, looked up): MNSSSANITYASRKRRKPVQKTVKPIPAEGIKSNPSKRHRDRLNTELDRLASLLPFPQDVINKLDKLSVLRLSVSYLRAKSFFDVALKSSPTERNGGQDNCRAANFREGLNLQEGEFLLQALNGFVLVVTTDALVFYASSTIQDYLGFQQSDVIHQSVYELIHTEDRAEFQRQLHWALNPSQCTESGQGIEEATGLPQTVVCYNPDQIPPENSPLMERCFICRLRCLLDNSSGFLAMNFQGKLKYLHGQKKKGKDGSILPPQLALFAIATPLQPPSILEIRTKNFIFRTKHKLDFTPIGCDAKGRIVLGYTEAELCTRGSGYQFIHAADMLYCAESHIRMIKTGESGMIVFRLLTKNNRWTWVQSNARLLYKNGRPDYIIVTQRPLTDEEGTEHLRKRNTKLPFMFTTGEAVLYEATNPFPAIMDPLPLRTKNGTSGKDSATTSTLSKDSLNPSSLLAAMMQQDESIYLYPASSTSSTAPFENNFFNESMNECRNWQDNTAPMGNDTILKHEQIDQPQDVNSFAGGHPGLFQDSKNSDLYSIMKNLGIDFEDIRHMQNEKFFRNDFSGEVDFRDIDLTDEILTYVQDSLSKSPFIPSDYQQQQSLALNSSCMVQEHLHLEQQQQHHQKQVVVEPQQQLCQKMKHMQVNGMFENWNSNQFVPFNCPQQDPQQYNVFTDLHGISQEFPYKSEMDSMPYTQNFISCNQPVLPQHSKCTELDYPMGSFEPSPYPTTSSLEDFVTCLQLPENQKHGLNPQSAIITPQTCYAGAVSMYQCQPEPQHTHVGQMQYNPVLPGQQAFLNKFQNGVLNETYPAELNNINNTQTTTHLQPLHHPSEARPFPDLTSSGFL

A short description of experiment [2]: qHTS assay to identify small molecule antagonists of the retinoic acid receptor (RAR) signaling pathway (AID 1159552; active means well fitted curve in the direction sought with a large enough effect in the repeat runs; an effect the other way counts as inactive or inconclusive; further: nearly all actives have a fitted effect of over 50% in size; further: potency means the concentration at half of the fitted maximal effect). The method, boiled down:
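Test chemicals and DMSO controls were pin-transferred onto C3RL4 cells a day after seeding; retinol (1 uM final) followed at once. Luminescent reporter output was quantified after 6 hr of co-incubation and 30 min with detection reagent.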

The target in experiment [3] is Acetylcholinesterase (Homo sapiens) (UniProt P22303). The experiment can be described thus: Acetylcholinesterase (AChE) small molecule antagonists: colormetric cell-based qHTS assay (AID 1347395). Further: nearly all actives have a fitted effect of over 30% in size. The method, boiled down:
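After overnight attachment at 37 C, SH-SY5Y cells get 30 min compound exposure; detection cocktail (acetylthiocholine, DTNB) then incubates 90 min at 37 C, and absorbance reflects AChE-generated thiocholine.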

Experiment [4] has the same target. The experiment can be described thus: Acetylcholinesterase (AChE) small molecule antagonists: enzyme-based qHTS assay (AID 1347397). Further: nearly all actives have a fitted effect of over 55% in size. The settings on record: Potency: AChE enzyme activity inhibition; outcome: AChE enzyme activity inhibition. In short, it runs like this:
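Tox21 library chemicals are tested in qHTS format against recombinant human AChE. The enzyme, dispensed at 50 mU/mL, sits with compound for 30 min at room temperature. A DTNB–acetylthiocholine cocktail follows, and colour is read after 10 min.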

For experiment [5] the target is unchanged. The experiment in a line: Acetylcholinesterase (AChE) small molecule antagonists: fluorescence cell-based qHTS assay (AID 1347398). Further: nearly all actives have a fitted effect of over 50% in size. The settings on record: Potency: AChE activity; outcome: AChE activity. The method, boiled down:
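Cellular AChE inhibition: SH-SY5Y cells treated with test chemical for 30 min at 37 C, then acetylthiocholine hydrolysis followed over 40 min at room temperature via thiocholine-reactive Thiolite Green fluorescence (490/520 nm).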

Experiment [6] shares this target. The experiment in a line: Acetylcholinesterase (AChE) small molecule antagonists: enzyme-based qHTS assay with human liver microsomes (AID 1347399). Further: nearly all actives have a fitted effect of over 60% in size. As to conditions: Potency: qHTS inhibition; outcome: qHTS inhibition. The method, boiled down:
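Recombinant human AChE (50 mU/mL in the enzyme mix) and human liver microsomes (0.25 mg/mL final) were preincubated with compound and NADPH (0.25 mg/mL final) for 30 min at 37 C. Acetylthiocholine/DTNB was then added; thiocholine was read colorimetrically after 10 min at room temperature.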

Experiment [7] in a line: qHTS assay to identify small molecule agonists of the estrogen related receptor (ERR) signaling pathway from Tox21 library (AID 1224849). Further: nearly all actives have a fitted effect of over 15% in size. As to conditions: ERR reporter cell line, ONE-Glo luciferase, 18 h; at 92.4 µM (top of the series) unless noted. The method, boiled down:
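Cells carrying the ERR reporter were plated and allowed to settle for 6 h, exposed to library compounds for 18 h at 37 C, then lysed with ONE-Glo and luminescence measured.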

Experiment [8] in a line: Caspase-3/7 induction in HepG2 cells by small molecules, qHTS assay (AID 1346978; active means well fitted curve in the direction sought with a large enough effect in the repeat runs; an effect the other way counts as inactive or inconclusive; further: nearly all actives have a fitted effect of over 15% in size). The method, boiled down:
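Wild-type HepG2 cells (2,000/well) were settled 5 h at 37 C, 5% CO2, then exposed to compounds in DMSO for 17 h. Caspase-3/7 activity was read by luminescence 30 min after adding Caspase-Glo 3/7 reagent at room temperature.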

Experiment [9] can be described thus: A CellTox Green Cytotoxicity Assay to monitor cytotoxicity in HEK293 cells - 0 hour (AID 1224869; active means well fitted curve in the direction sought with a large enough effect in the repeat runs; an effect the other way counts as inactive or inconclusive; further: nearly all actives have a fitted effect of over 50% in size). The method, boiled down: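 Cells (HEK293, 600/well) and dye reagent are dispensed together. After 5 h at 37 C, 23 nL compound is pinned in. Plates stay at 37 C for 40 h with fluorescence read at 0h, 8h, 16h, 24h, 32h and 40h.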
Experiment [10] in a line: A CellTox Green Cytotoxicity Assay to monitor cytotoxicity in HepG2 cells - 0 hour (AID 1224882; active means well fitted curve in the direction sought with a large enough effect in the repeat runs; an effect the other way counts as inactive or inconclusive; further: nearly all actives have a fitted effect of over 35% in size). The method, boiled down: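 Cells and non-lytic dye reagent are dispensed together (600 HepG2 cells/well) and incubated 5 h before DMSO compound transfer. Kinetic fluorescence is then recorded in the same wells during 40 h at 37 C.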
A short description of experiment [11]: qHTS assay to identify small molecule HDAC inhibitors (AID 1259364; active means well fitted curve in the direction sought with a large enough effect in the repeat runs; an effect the other way counts as inactive or inconclusive;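 further: wild-type HCT-116 cells with endogenous class I/II HDAC activity; top concentration of the series differs between compounds; nearly all actives have a fitted effect of over 45% in size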). In short, it runs like this:
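Cells (HCT-116, wild type) are seeded at 1,500 per well, incubated overnight, treated with compound in DMSO for 2 hr, then developed with HDAC-Glo I/II reagent for 30 min at room temperature.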

Experiment [12] is described as follows: qHTS assay to identify small molecule agonists of the sonic hedgehog signaling (Shh) pathway (AID 1259368).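 Further: NIH/3T3-derived 3T3Gli1-Luc cells carrying a stable Gli1-driven firefly luciferase reporter; nearly all actives have a fitted effect of over 15% in size.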 The method, boiled down: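 Cells of a mouse NIH/3T3 clone stably expressing luciferase under the Gli1 transcriptional response element are exposed to test chemicals for 24 hr at 37 C. Pathway activation is detected as a rise in luminescence.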
A short description of experiment [13]: Caspase-3/7 induction in CHO-K1 cells by small molecules, qHTS assay (AID 1346980; active means well fitted curve in the direction sought with a large enough effect in the repeat runs; an effect the other way counts as inactive or inconclusive; further: nearly all actives have a fitted effect of over 15% in size). In short, it runs like this: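 Wild-type cells were seeded at 1,500 per well and settled 5 hr at 37 C, 5% CO2, then exposed to DMSO-dissolved compounds for 17 hr. Caspase-Glo 3/7 reagent was added, and luminescence was read after 30min at room temperature.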
Experiment [14] is described as follows: qHTS assay to identify small molecule agonists of the estrogen related receptor signaling pathway with the pleiotropic PPARgamma coactivator (PGC) from Tox21 10K library (AID 1224842; active means well fitted curve in the direction sought with a large enough effect in the repeat runs; an effect the other way counts as inactive or inconclusive; further: nearly all actives have a fitted effect of over 15% in size). In short, it runs like this: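 PGC/ERR reporter cells (NTP line) were seeded 2,000 per well, rested 6 h at 37 C/5% CO2, then pin-dosed with compounds in DMSO for 18 h at 37 C; luciferase read by One-Glo luminescence after 30 min at room temperature.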

Values without a mark were called inactive. Results filed as inconclusive are left out. Active and inactive are the calls of the source. Unless noted, the call rests on the fitted dose curve.
On the % scale 0 is the no-effect control and ±100 the full control effect.

Chain of Acetylcholinesterase (Homo sapiens) (P22303 whole entry, looked up): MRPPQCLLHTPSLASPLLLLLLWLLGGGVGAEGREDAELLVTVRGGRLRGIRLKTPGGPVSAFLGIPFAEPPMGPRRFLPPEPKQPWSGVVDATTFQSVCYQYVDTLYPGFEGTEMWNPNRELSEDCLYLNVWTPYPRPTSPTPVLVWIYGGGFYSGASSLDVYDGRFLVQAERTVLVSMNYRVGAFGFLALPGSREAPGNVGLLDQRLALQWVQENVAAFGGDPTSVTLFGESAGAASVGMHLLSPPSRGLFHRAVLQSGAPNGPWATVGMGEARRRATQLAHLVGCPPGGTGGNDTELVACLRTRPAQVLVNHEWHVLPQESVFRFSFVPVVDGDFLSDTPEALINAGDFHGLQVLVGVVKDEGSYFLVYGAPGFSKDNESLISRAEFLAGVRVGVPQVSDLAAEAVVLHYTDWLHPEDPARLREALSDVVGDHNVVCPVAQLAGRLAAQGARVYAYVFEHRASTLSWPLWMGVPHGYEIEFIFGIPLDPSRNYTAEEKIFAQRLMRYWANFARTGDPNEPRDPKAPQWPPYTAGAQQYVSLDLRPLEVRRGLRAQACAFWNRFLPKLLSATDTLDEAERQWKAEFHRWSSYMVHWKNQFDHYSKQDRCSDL

With `Cc1ccc(N)c([N+](=O)[O-])c1`, the Potency entry (in the experiment with Aromatase (Homo sapiens); in experiment [1]; in [2]; in experiment [3]; in experiment [4]; in experiment [5]) was “inactive” each time. The Potency result in experiment [6] was “inactive”.
With `C=CC(=O)OCCCCCCCC(C)C`, the Potency entry (with Aromatase (Homo sapiens); in [1]; in experiment [2]; in experiment [3]; in experiment [4]; in experiment [5]) was “inactive” each time. Also, in [6], the Potency entry is “inactive”.
With `Brc1ccccc1-c1ccccc1`, the Potency result in experiment [2], in experiment [8], in experiment [3], in [4], in experiment [5] and in experiment [6] was “inactive” in each case. In [7], the activity change, positive = activation is -1.58%.
On to `Clc1ccccc1-c1ccccc1Cl`, for which, in the experiment with Aromatase (Homo sapiens), the Potency was 78.1 µM (active). Moreover, the Potency result in [1], in [2], in experiment [9], in experiment [10], in experiment [8] and in experiment [3] was “inactive” each time. Further, the Potency result in experiment [4], in [5] and in experiment [6] was “inactive” each time. Besides, the outcome in experiment [11], in [12] and in experiment [13] was inactive.
With `CCCCCCCC#N`, the Potency entry (in the experiment with Aromatase (Homo sapiens); in experiment [2]; in [8]; in experiment [3]; in [4]; in [5]) was “inactive” throughout. Moreover, the Potency entry in [6] is “inactive”.
Turning to `O=[N+]([O-])c1cccc(Cl)c1Cl`, the Potency result in experiment [1], in [2], in experiment [14], in [3], in [4] and in [5] was “inactive” in each case. Besides, the Potency entry in experiment [6] was “inactive”.
With `Brc1ccc(Br)c(Br)c1`, the Potency entry (with Aromatase (Homo sapiens); in experiment [1]; in experiment [2]; in experiment [8]; in experiment [3]; in experiment [4]) was “inactive” each time. For the same molecule, the Potency result in [5] and in experiment [6] was “inactive” throughout.
`Brc1c2ccccc2cc2ccccc12`: the Potency result (with Aromatase (Homo sapiens); in experiment [1]; in experiment [2]; in experiment [8]; in experiment [3]; in experiment [4]) was “inactive” throughout. Moreover, the Potency result in experiment [5] and in experiment [6] was “inactive” each time.
For `C1=CC2C3C=CC(C3)C2C1` (centres undefined), the Potency result (with Aromatase (Homo sapiens); in experiment [2]; in experiment [3]; in experiment [4]; in experiment [5]; in [6]) was “inactive” each time.
In the case of `CC(CCl)OP(=O)(OC(C)CCl)OC(C)CCl` (centres undefined), the Potency result (with Aromatase (Homo sapiens); in [1]; in experiment [2]; in experiment [3]; in experiment [4]; in [5]) was “inactive” throughout. In addition, the Potency result in experiment [6] was “inactive”. Besides, the activity change, positive = activation in experiment [7] is -19.5%.
As for `Cc1cccc(C)c1[N+](=O)[O-]`, the Potency entry (with Aromatase (Homo sapiens); in [2]; in [8]; in [3]; in [4]; in experiment [5]) was “inactive” throughout. For the same molecule, the Potency entry in experiment [6] was “inactive”.
Take `Oc1cc(Cl)cc(Cl)c1Cl`: the Potency in experiment [1] is 24.9 µM (active); in experiment [2], 62.6 µM (active). Moreover, the Potency result in experiment [8], in [3], in experiment [4], in [5] and in experiment [6] was “inactive” each time.
`CC(C)=O`: the Potency entry (with Aromatase (Homo sapiens); in experiment [2]; in experiment [3]; in experiment [4]; in [5]; in experiment [6]) was “inactive” in each case.
Consider `Nc1ccc(Cl)cc1Cl`, for which the Potency result in experiment [2], in [14], in experiment [8], in experiment [3], in [4] and in [5] was “inactive” in each case. The Potency entry in experiment [6] is “inactive”. Besides, the activity change, positive = activation in experiment [7] is -4.05%.
For the molecule `C=CCOC(=O)c1ccccc1C(=O)OCC=C`, the Potency entry (with Aromatase (Homo sapiens); in experiment [1]; in experiment [2]; in [3]; in experiment [4]; in [5]) was “inactive” throughout. For the same molecule, in experiment [6], the Potency entry was “inactive”.
Regarding `Nc1ccccc1[N+](=O)[O-]`, the Potency result (with Aromatase (Homo sapiens); in [1]; in experiment [2]; in experiment [8]; in experiment [3]; in [4]) was “inactive” each time. Besides, the Potency result in experiment [5] and in [6] was “inactive” each time.
`CCc1cccc(CC)c1N`: the Potency entry (in the experiment with Aromatase (Homo sapiens); in experiment [1]; in [3]; in experiment [4]; in [5]; in experiment [6]) was “inactive” throughout.
For `OCC(CBr)(CBr)CBr`, the Potency entry (in the experiment with Aromatase (Homo sapiens); in [2]; in experiment [8]; in experiment [3]; in experiment [4]; in experiment [5]) was “inactive” in each case. Also, in experiment [6], the Potency result was “inactive”.

The record behind these values is PubChem BioAssay (Tox21).
